# From ChEMBL document CHEMBL3988442, “University of Dundee, Small-Polar-MMV Screening Library” (2021)
# Measured potencies and affinities stand elsewhere.
# Molecular target: Protein translocase subunit SecA (Escherichia coli (strain K12)) (UniProt P10408)
# Experiment: Assay to Identify E. coli SecA ATPase Inhibitors
# Type: functional
# Set-up: scale not given: direction of the effect not stated beside the values
# Settings: 30 µM
# Protein translocase subunit SecA (Escherichia coli (strain K12)), sequence (P10408 whole entry): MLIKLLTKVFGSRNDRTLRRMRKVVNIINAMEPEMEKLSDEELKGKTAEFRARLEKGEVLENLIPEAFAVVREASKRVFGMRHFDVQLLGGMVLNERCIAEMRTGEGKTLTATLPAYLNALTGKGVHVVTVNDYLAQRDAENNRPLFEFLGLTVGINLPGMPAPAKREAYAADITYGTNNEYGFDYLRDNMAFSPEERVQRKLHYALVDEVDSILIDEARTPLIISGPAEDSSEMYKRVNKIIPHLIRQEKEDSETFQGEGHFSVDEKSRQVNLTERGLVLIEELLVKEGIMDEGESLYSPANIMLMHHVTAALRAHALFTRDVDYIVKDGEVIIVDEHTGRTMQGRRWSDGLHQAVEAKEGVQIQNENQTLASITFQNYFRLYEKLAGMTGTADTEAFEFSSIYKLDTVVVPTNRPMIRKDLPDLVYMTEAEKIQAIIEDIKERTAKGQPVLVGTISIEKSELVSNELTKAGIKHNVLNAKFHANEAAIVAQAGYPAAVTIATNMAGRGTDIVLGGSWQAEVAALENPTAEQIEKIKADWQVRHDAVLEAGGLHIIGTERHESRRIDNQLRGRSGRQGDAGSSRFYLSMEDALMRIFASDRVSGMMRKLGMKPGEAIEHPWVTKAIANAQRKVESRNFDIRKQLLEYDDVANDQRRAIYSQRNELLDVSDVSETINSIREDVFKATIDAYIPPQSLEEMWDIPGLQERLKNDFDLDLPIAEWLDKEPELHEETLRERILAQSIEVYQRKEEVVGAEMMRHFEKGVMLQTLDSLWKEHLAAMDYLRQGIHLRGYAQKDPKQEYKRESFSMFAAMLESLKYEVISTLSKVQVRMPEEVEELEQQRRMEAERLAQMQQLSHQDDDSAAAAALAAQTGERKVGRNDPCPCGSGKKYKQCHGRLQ
row,SMILES,Percent Effect [%]
1,Cc1ncsc1C(=O)N(C)CCc1ccncc1,-2.19
2,O=C(O)c1ccc(F)c(S(=O)(=O)Nc2c(F)cccc2-n2cccn2)c1,-6.05
3,Cn1cnc2c1C(COCc1cccnc1)N(Cc1ccccn1)CC2 (centres undefined),-3.69
4,Cc1cc(CN2CCCC(C)(CO)C2)ccc1F (centres undefined),0.156
5,CCS(=O)(=O)CC(=O)NC(c1ccc(F)cc1)C1CCCC1 (centres undefined),-5.43
6,O=C(Nc1cccc(CN2CCOC2=O)c1)N1CCOCC1,-1.28
7,CC(C)c1cc(NC(=O)c2ccc(C(=O)NC(C)(C)C)cc2)[nH]n1,-6.52
8,CN(C)C(=O)CN1CCCCC1c1nc(N)ncc1-c1cccc(F)c1 (centres undefined),-4.39
9,CCN1CC(C(=O)NC(C)(C)CC(C)(C)C)CC1=O (centres undefined),-3.13
10,CC(C)CS(=O)(=O)CC(=O)N(C)Cc1ccc(OC(F)F)cc1,-4.46
11,Cc1ccc(C(=O)Nc2cn[nH]c2)cn1,0.472
12,CSc1nccn1-c1cccc(C(=O)NCc2nnc(C)n2C)c1,-3.63
13,CN(Cc1cnn(C)c1)C(=O)Cn1c(CS(C)(=O)=O)nc2ccccc21,-1.5
14,CC1CN(Cc2nccn2C)CCN1c1ccc2nncn2n1 (centres undefined),-5.26
15,O=C(CCn1cccn1)N1CCN(CC(F)F)CC1,-2.93
16,Cc1noc(C(C)C)c1C(=O)N1CCCN(Cc2cscn2)CC1,-4.04
17,CS(=O)(=O)CCNC(=O)C1(c2cccc(Cl)c2)CCCCC1,-7.1
18,CCc1n[nH]c(C2CN(C(=O)c3ccsc3)CCO2)n1 (centres undefined),-3.58
19,CN(C)C(=O)N1C[C@@H]2CC[C@H](C1)N(C(=O)CCCn1cncn1)C2,-2.38
20,CN1CCN(C2CCN(CC(=O)NCC(F)(F)F)CC2)C1=O,-6.45

row,SMILES,Percent Effect [%]
1,CN(C)S(=O)(=O)N1C[C@@H](Oc2ccccn2)[C@H]2OCCC[C@H]21,-3.77
2,Cc1ccc(CC(=O)N2Cc3nccn3CC(CN(C)C)C2)cc1 (centres undefined),2.93
3,COc1cc(CNCc2ccnc(N3CCOCC3)c2)cc(Cl)c1OC,-5.46
4,CC(C)(C)OC(=O)NC(C)(C)c1noc(CN2CCCCC2)n1,-5.9
5,Cc1cc(CC(=O)NCc2ccnc(OCC(F)(F)F)c2)no1,-9.52
6,Cc1nc(N2CCN(C(=O)C(C)(C)C)CC2)cc(-n2cnc(C)c2C)n1,-3.24
7,Cc1ccc(-c2noc(CN3CCOC(Cn4cncn4)C3)n2)cc1 (centres undefined),-4.95
8,Cc1nc(C)n(CC2CCCN2CC(=O)NCCc2ccccc2)n1 (centres undefined),0.351
9,Cn1c(C2CC2)nc2c1CCN(CC(=O)Nc1nncs1)C2,-2.25
10,CCc1csc(C2CCCN(C(=O)C3=NN(CC)C(=O)CC3)C2)n1 (centres undefined),-3.73
11,Cc1nccc([C@H]2C[C@@H]3CCN(S(=O)(=O)N(C)C)C[C@H]3O2)n1,-2.42
12,CO[C@H]1CCN(c2ncccn2)[C@H]1Cc1ccccc1,1.4
13,CNc1cc(N2CCCC2CNCc2ccc(Cl)o2)ncn1 (centres undefined),-6.85
14,O=C(O)C(c1ccc2c(c1)OCO2)N1CCC(C(=O)N2CCCC2)CC1 (centres undefined),-6.55
15,COc1ccc(CC(=O)N2CCCCC2Cn2cccn2)cc1OC (centres undefined),-5.85
16,COCC(c1cccc(C(F)(F)F)c1)N(C)C(=O)c1cc(C)no1 (centres undefined),-0.889
17,CNS(=O)(=O)CCCN1CCCC1c1cc(C)on1 (centres undefined),-2.37
18,Cc1cc(C)n(CC2CCCN2CC(=O)NC2CCOCC2)n1 (centres undefined),-8.59
19,Cc1cc(C)n(-c2ccc(CNCc3ccc(OC(C)C)cc3)cn2)n1,-0.648
